# Records with an inconclusive call do not appear. Values without a mark were called inactive. Calls of active or inactive are those of the source. Calls come from the whole dose curve; as a rule, active = well fitted curve in the direction sought with a large enough effect; inconclusive = small, poorly fitted or top-dose-only effect, or another doubt; inactive = no such curve, though single readings can be large; an effect the other way counts as inactive or inconclusive.
# Target: Rap guanine nucleotide exchange factor 3 (Homo sapiens) (UniProt O95398)
# Assay: Counterscreen qHTS for antagonist of cAMP-regulated guanine nucleotide exchange factor 3 (EPAC1) (AID 1645888);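 note: fluorescence loss as bound BODIPY-GDP is released from Rap1B; % of control where 0% means no effect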
# Conditions: Rap1B-BODIPY-GDP nucleotide exchange, fluorescence; series mostly up to 154 µM; activity change, negative = inhibition: at the top concentration
# Summary of the method: (§1)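 Rap1B-BODIPY-GDP 250 nM + GDP 50 uM; cpds 7-pt, final 9.74 nM–152 uM (activator mode) or from 7.32 nM upwards (inhibitor mode); RT; FI 480/540 nm at 5 and 30 min, then ± cAMP, reread.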
# Rap guanine nucleotide exchange factor 3 (Homo sapiens), sequence (O95398 whole entry, looked up): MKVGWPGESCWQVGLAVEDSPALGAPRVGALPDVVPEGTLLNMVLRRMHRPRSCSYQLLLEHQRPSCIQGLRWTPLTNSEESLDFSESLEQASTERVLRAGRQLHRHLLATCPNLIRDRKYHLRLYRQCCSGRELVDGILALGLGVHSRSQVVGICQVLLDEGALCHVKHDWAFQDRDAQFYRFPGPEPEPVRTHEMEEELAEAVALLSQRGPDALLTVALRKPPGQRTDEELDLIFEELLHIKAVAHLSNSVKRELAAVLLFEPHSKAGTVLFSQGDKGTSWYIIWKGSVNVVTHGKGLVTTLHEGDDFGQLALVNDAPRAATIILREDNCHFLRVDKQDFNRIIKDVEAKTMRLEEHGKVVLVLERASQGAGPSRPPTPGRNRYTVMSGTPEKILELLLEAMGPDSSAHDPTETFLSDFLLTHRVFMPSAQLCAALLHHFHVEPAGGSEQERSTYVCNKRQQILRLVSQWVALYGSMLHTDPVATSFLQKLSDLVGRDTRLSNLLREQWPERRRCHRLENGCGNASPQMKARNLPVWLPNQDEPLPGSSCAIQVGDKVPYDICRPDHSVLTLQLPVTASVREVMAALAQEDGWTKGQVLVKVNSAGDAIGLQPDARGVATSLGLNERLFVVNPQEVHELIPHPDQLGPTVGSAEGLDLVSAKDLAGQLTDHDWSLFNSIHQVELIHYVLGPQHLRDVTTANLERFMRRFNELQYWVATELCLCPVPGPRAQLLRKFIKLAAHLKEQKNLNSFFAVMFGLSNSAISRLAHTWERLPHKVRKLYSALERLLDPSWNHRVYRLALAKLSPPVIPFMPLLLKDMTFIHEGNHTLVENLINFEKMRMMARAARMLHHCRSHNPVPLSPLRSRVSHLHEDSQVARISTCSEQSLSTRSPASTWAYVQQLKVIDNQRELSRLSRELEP
row,Compound,"activity change, negative = inhibition"
1,COC(=O)c1ccccc1-c1c2ccc(=N)cc-2oc2cc(N)ccc12,159%
2,Cc1c2ccccc2nc2c(F)c(NCCO)c(F)c(F)c12,9.94%
3,CC[n+]1c(/C=C/C=C/N(C(C)=O)c2ccccc2)sc2ccccc21,35.3%
4,O=[N+]([O-])/C=C/c1cn(Cc2ccc(Cl)cc2)c2ccccc12,5.79%
5,Cc1cccc(N2CCCC2=Nc2ccc(Br)cc2C#N)c1,-16.5%
6,CCCCn1nnnc1C(c1cc2ccccc2o1)N1CCCCC1 (stereo not drawn),-8.42%
7,c1ccc(-c2cnn3c(-c4ccccc4)c(-c4ccccc4)nc3n2)cc1,3.01%
8,O=c1c(/C=C(\O)c2ccccc2)nc2ccccc2n1-c1ccccc1,-1.75% [at 30.8 µM]
9,COc1cccc(Nc2nnc(-c3cc4ccc(O)cc4oc3=O)s2)c1,129%
10,O=C1OC(c2ccccc2)(c2ccccc2)c2ccccc21,2.72% [at 30.8 µM]
11,O=C(OCCN1C(=O)c2cccc3c(N4CCOCC4)ccc(c23)C1=O)c1ccc(Cl)cc1Cl,68.2% [at 30.8 µM]
12,Fc1ccc(Nc2cncc(-c3ccsc3)c2)cc1Cl,3.53%
13,COc1cc2c3nnc(-c4ccc(F)cc4)c-3cn(Cc3cccc(C)c3)c2cc1OC,49.7%
14,c1ccc(Oc2nc(-c3cccnc3)nc3ccccc23)cc1,-26.6%
15,Cc1ccc2c(c1)N(Cc1cccc(F)c1)C(=O)C(C)O2 (stereo not drawn),0.501%
16,O=C(O)c1ccc(COc2ccccc2/C=C2/NC(=O)N(c3cccc(Cl)c3)C2=O)cc1,5.8%

# Target: Rap guanine nucleotide exchange factor 3 (Homo sapiens) (UniProt O95398)
# Assay: Counterscreen qHTS for agonist of cAMP-regulated guanine nucleotide exchange factor 3 (EPAC1) (AID 1645889); note: nearly all actives have a fitted effect of over 40% in size; note: potency is the fitted concentration of half-maximal effect; for activation: % of control where 0% means no effect
# Conditions: EPAC1 Rap1B-BODIPY-GDP exchange, fluorescence; series mostly up to 154 µM; activation: at the top concentration
# Summary of the method: as §1
Compound,Potency,activation
C[n+]1ccc(/C=C/c2c[nH]c3ccccc23)cc1,35.5 µM (active),
CCOc1ccc(S(=O)(=O)Nc2cc(SCC(=O)O)c(O)c3ccccc23)cc1,56.2 µM (active),
CC1CCN(C2(O)C(=O)Nc3ccc(Br)cc32)CC1 (stereo not drawn),,-4.09%
CC(C)(C)C1COc2ccccc2N1C(=O)c1ccccc1Cl (stereo not drawn),,7.3%
Cc1cccc(N2CCCC2=Nc2ccc(Br)cc2C#N)c1,,6.4%
Cc1ccc(CNC(=O)c2cccc3c2C(=O)c2ccc(N4CCC(C)CC4)cc2S3(=O)=O)cc1,11.2 µM (active),
COc1cc2c3nnc(-c4ccc(F)cc4)c-3cn(Cc3cccc(C)c3)c2cc1OC,,-83.4%

# — PubChem BioAssay (NCATS)
